Screens as filed in PubChem BioAssay.
Shiga inhibitor – blocks Shiga toxin action in Vero cells. Vero cells, Shiga toxin protein synthesis inhibition reporter. 9.2% of 290,000 active. AID 2315. inhibition, % at 38.7 µM; in the data active = inhibition mostly above about 28%, no sharp cut-off; inactive = mostly below about 43%; note: 0% is about no effect
AMA1-RON2 inh – AMA1-RON2 (P. falciparum) interaction inhibition; Potency, µM (top dose mostly 58.2 µM), for inactives: top-dose activity change, negative = inhibition, usual class: inhibitors; AlphaScreen AMA1-biotinylated RON2 peptide binding; 0.2% of 360,000 active;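 note: potency is the fitted concentration of half-maximal effect; 0% = vehicle wells and -100% = peptide control; nearly all actives have a fitted effect of over 45% in size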
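AMA1 (3D7) with his tag at 25 nM final met compounds first, then biotinylated RON2 peptide at 25 nM; detection used donor plus acceptor beads, 10 µg/mL apiece, read by AlphaScreen after 30 min at room temperature.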
Pf growth 48h – inhibits P. falciparum growth in the first generation, 48 h | AID 504832 | P. falciparum luciferase growth in erythrocytes, 48 h | 5.9% of 310,000 active | Potency, µM (series often up to 28.7 µM), without a hit: at the highest dose activity change, negative = inhibition, hits mostly inhibitors; note: potency is the fitted concentration of half-maximal effect; % is set by controls: 0 for no effect and ±100 for the full control effect
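Luminescence readout; reporter = integrated firefly luciferase in P. falciparum. RBC culture at 2% hematocrit, 0.1% parasitemia final, 37 C/5% CO2; decreased signal taken as growth inhibition.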
HCV inhibitor – inhibitors of hepatitis C virus infection | Huh7.5.1 HCVcc-Cre infection, luciferase reporter, 44 h | Potency, µM (titrated, usually from 41.8 µM), for the others: at the highest dose activity change, negative = inhibition, usual class: inhibitors | 3.4% of 340,000 active | AID 651820; note: potency is the fitted concentration of half-maximal effect; % is set by controls: 0 for no effect and ±100 for the full control effect
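A cell-based infection assay in which seeded cells (1,000 per well) receive test compound after 4 h, are inoculated with HCVcc-Cre at approximately 0.5 moi, and are incubated 44 h before luminescence detection.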
Pf growth 96h – P. falciparum growth inhibition at 96 hour, primary screen for plastid delayed-death inhibitors. P. falciparum luciferase reporter growth, 96 h. 6.9% of 320,000 active. Potency, µM (highest dose often 28.7 µM), for the others: at the top dose activity change, negative = inhibition, actives largely listed as inhibitors; note: potency is the fitted concentration of half-maximal effect; % is set by controls: 0 for no effect and ±100 for the full control effect
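Luminescence readout: decreased luciferase signal marks inhibited growth of reporter-expressing P. falciparum in infected red cells (2% hematocrit, 0.05% parasitemia final), exposed to compound two generations (96 h, 37 C, 5% CO2).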
CHX counter – counter-screen for Shiga toxin inhibitors: cycloheximide protein synthesis inhibition; cell reporter, cycloheximide protein synthesis inhibition counterscreen; max response, %; 12% of 300,000 active; AID 2314; in the data active = max response mostly above about 13%, no sharp cut-off; inactive = mostly below about 14%; note: read at 38.3 µM for the half of the compounds with a filed dose; 0% is about no effect
An asterisk follows results filed as active; i = inactive; ? = inconclusive; . = not tested or not shown; + = active, no number; [ ] = remark or other dose. Most compounds without a hit are left out; they make up all but 21% or so of the library. Unless noted, calls come from the whole dose curve; as a rule, active = well fitted curve in the direction sought with a large enough effect; inconclusive = small, poorly fitted or top-dose-only effect, or another doubt; inactive = no such curve, though single readings can be large; an effect the other way counts as inactive or inconclusive.

SMILES | Shiga inhibitor | AMA1-RON2 inh | Pf growth 48h | HCV inhibitor | Pf growth 96h | CHX counter
Cc1cc(NS(=O)(=O)c2ccc(NC(=O)Nc3ccc4c(c3)OCO4)cc2)no1 | 35* | 8% | 50% | 17% | -16% | 20
Cn1cnc2cc(NCc3ccccc3O)ccc21 | 114* | 60% | 71% | 13% | ? | 61*
COc1ccc(Nc2nc3ccc(OC)cc3s2)cc1 | 82* | ? | 126% | 22% | i | 44*
COCC(=O)Nc1sc2c(c1C(=O)OC)CCCC2 | 13 | -7% | 0% | 7.1µM* | 1% | 14
Cc1ccc(N(C(=O)c2snc(C(N)=O)c2N)C(C(=O)NCc2ccccc2)c2ccncc2)c(C)c1 (configuration not stated) | -16 | 0% | ? | ? | 16% | 1
c1ccc(-c2nc3ccccc3o2)nc1 | 51* | 15% | 98% | 9% | . | 42*
C[C@H]1CN([C@@H](C)CO)C(=O)CCCn2cc(nn2)CO[C@@H]1CN(C)C(=O)Nc1cccc(F)c1 | . | 14% | . | . | . | .
COc1ccc(C)cc1NC(=O)C1CCCN(S(=O)(=O)c2cccc3cccnc23)C1 (configuration not stated) | -3 | 3% | ? | ? | ? | -1
CC(=O)N1c2ccc(S(=O)(=O)N3CCCCC3)cc2CC1C(=O)NCc1ccccc1C (configuration not stated) | 13 | -1% | -11% | -8% | ? | -1
CC1=CC(=C2C(=O)c3ccccc3C2=O)C=C(C)N1Cc1ccco1 | 66* | -2% | 110% | ? | ? | 37*
Cn1c(SCC(=O)N2CCCCC2)nc2cccnc21 | 18 | -1% | 30% | -4% | 13µM* | -1
COc1ccccc1Nc1nc(N)nc(CSC(=S)N2CCC(C)CC2)n1 | 31 | 5%[2.32 µM] | ? | 1% | ? | 43*
O=C(NCc1cccs1)c1csc2ccccc12 | 33 | -2% | 63% | -25% | 50% | 25*
COc1cccc(N(C(=O)Cn2nnc(-c3ccc(C)cc3)n2)C(C(=O)NC(C)(C)C)c2c[nH]c3ccccc23)c1 (configuration not stated) | -7 | ? | 12µM* | ? | 2.3µM* | -1
Cc1cccc(OCCCOc2cccc3cccnc23)c1C | 20 | 2% | ? | ? | 0% | 21*
CC(=O)c1ccc2c(c1)C1C(Cl)C(Sc3ccccc3[N+](=O)[O-])CC1C(c1ccccc1[N+](=O)[O-])N2 (configuration not stated) | 8 | -8% | 2.3µM* | 2.2µM* | ? | 4
CCC(=O)N1CCc2cc(S(=O)(=O)CCC(=O)Nc3cccc(C)n3)ccc21 | 10 | 13% | -13% | 14% | ? | -3
O=c1/c(=C\c2cccnc2)sc2nc3ccccc3n12 | 127* | -5% | 60% | 8% | 3% | 31*
Cc1ccccc1-c1cc(-c2ccccc2O)on1 | 76* | 53% | 193% | ? | -52% | 52*
CCCCC(CC)CNC(=O)C(=O)c1ccccc1NC(C)=O (configuration not stated) | -14 | -11% | ? | 21% | ? | -2
O=C(OCC(=O)N(C1CCCCC1)C1CCCCC1)c1ccccc1O | -5 | 0% | ? | -24% | ? | -4
C[C@H]1CN([C@@H](C)CO)C(=O)CCCn2cc(nn2)CO[C@@H]1CN(C)C(=O)Oc1ccccc1 | . | 3% | . | . | . | .
COc1ccc(S(=O)(=O)N2CCCOC2CNC(=O)C(=O)NCc2ccccc2C)cc1 (configuration not stated) | . | 0% | . | . | . | .
Cc1ccc(N2CCN(C(=O)C3CCCN(c4ncnc5c4nc4n5CCCCC4)C3)CC2)c(C)c1 (configuration not stated) | -1 | 11% | ? | 12% | 15µM* | 1
COc1ccc(Br)cc1-c1noc(-c2ccccc2)n1 | -5 | 4% | 37% | -16% | . | -3
SMILES | Shiga inhibitor | AMA1-RON2 inh | Pf growth 48h | HCV inhibitor | Pf growth 96h | CHX counter
COc1ccc(NC(=S)Nc2ccccc2)cc1 | 2 | 11% | 19% | 2% | -30% | 7
CC(C)CN1CCC(=O)N(C(CSc2ccc(Br)cc2)Cc2ccccc2)CC1 (configuration not stated) | 7 | . | . | . | . | 16
CCCCCCCCN1CC(Cc2cc3ccccc3c3ccccc23)N(c2ccccc2)c2ccccc2C1=O (configuration not stated) | . | -7% | . | . | . | .
Clc1ccccc1CO/N=C1\CCCc2nonc21 | 17 | 40% | -3% | 2% | ? | 15*
O=C(CSc1nc2ccccc2o1)Nc1nc(-c2ccccc2)cs1 | 111* | -22% | 231% | 3% | 328% | 72*
CSCCC(=O)N(C)CC1CCN(CCc2cccc(C(F)(F)F)c2)CC1 | -5 | -1% | 8% | -21% | 4.1µM* | -2
Cn1c(=O)c2[nH]c(N=NNc3ccccc3F)nc2n(C)c1=O | 34 | 64% | 34% | -19% | 0% | 10
CC(=O)Nc1cccc(NC(=O)c2csc(C)c2)c1 | -18 | -7% | -5% | 11% | ? | -3
COc1cc(NC(=O)c2cccs2)c(C(=O)OCC(=O)c2cc(C)n(-c3ccc(F)cc3)c2C)cc1OC | 98* | 12% | 94% | -14% | 2.6µM* | 123*
O=C(NCc1ccccc1Cl)C1CCC(CNc2c(N3CCOCC3)c(=O)c2=O)CC1 (configuration not stated) | -4 | -1% | -14% | 9% | -15% | -3
COc1ccc(CNC(=O)CNC(=O)c2ccc(C(C)(C)C)cc2)cc1OC | 16 | 0% | ? | -8% | ? | 5
Cc1ccc(/C=C/C(=O)NCC2COc3ccccc3O2)o1 (configuration not stated) | 18 | -5% | -5% | -12% | ? | 16*
Cc1ccc(-c2ccc(C3C4C=CCCC4(C)C(=O)N3Cc3ccccc3)c(F)c2)cc1 (configuration not stated) | 13 | . | . | . | . | 8
COc1ccc(Cc2c(-c3ccc(Cl)cc3)nc3cc(C)c(Br)c(C)n23)c(C)c1 | . | -7% | . | . | . | .
COC(=O)c1ccc(/C=N/NC(=O)C(=O)NCc2ccccc2)cc1 | 9 | 25% | 40% | 5% | 19% | 8
N=c1c(C(=O)NCc2ccc(F)cc2)cc2c(=O)n3ccccc3nc2n1CC1CCCO1 (configuration not stated) | -17 | -15% | 12µM* | ? | 1%[5.75 µM] | -3
CCN(CC)CCn1c(=N)n(CC(=O)c2ccc(C)cc2)c2ccccc21 | . | -5% | 4.7µM* | ? | 20% | 27*
CCCC/C=C1\CCc2c([nH]c3ccccc23)C1=O | 57* | 3% | 52% | -9% | 2% | 32*
C=CCN(CC=C)Cc1nc(N)nc(Nc2ccccc2C)n1 | -7 | 68% | ? | -5% | 9.3µM* | -2
COc1ccc(-c2nnc(SC(C)C(=O)Nc3ccc4c(c3)OCCO4)o2)cc1 (configuration not stated) | + | 37% | 63% | -17% | 12µM* | 35*
CSc1nc(-c2ccc(Cl)cc2)nn1C(=O)c1ccccc1 | 112* | -7% | 99% | 0% | 1.3µM* | 24*
